The text below walks through data of PubChem BioAssay (Tox21).

A number with no mark means an inactive call. Results filed as inconclusive are left out. The source made the active and inactive calls. Unless noted, calls come from the whole dose curve; as a rule, active = well fitted curve in the direction sought with a large enough effect in the repeat runs; inconclusive = weak or mixed curves; inactive = no such curve, though single readings can be large; an effect the other way counts as inactive or inconclusive. Where a SMILES comes first, the peptide text is derived from it. [ ]: non-standard residue; d: D form. pGlu = O=C1CC[C@@H](C(=O)O)N1

Assay [1] can be described thus: qHTS assay to identify small molecule agonists of H2AX (AID 1224845; active = well fitted activation curve with a large enough effect in the signal ratio in the repeat runs, not every such curve was filed as active; the % refers to the signal ratio; note: potency is the fitted concentration of half-maximal effect). In outline:
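Wild-type CHO-K1 cells plated overnight, then exposed 3 hr at 37C to compounds at 15 concentrations (0.76% DMSO). Lysed, then HTRF anti-pH2AX(S139)-cryptate/anti-H2AX-d2 detection after 24 hr at room temperature; emissions 665 and 620 nm.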
For orientation: qHTS replaces the single test concentration by a dilution series.

Assay [2] is described as follows: qHTS assay to identify small molecule agonists of the hypoxia (HIF-1) signaling pathway (AID 1224846; active = well fitted activation curve with a large enough effect in the signal ratio in the repeat runs, not every such curve was filed as active; the % refers to the signal ratio). The method, boiled down: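 Reporter induction in HRE-bla ME-180 cells is taken as agonism: cells sit 5 hrs after plating, receive compounds or DMSO only, incubate 17 hrs at 37C under 5% CO2, and are loaded with CCF4-AM for beta-lactamase FRET measurement.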
Assay [3] is described as follows: qHTS assay to identify small molecule agonists of H2AX - cell viability counter screen (AID 1224847; calls by dose curve; note: top concentration of the series differs between compounds; nearly all actives have a fitted effect of over 30% in size). In outline:
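After overnight plating of 1000 CHO-K1 cells per well, a 15-concentration compound series was applied for 3 hr at 37C. Luminescence from CellTiter-Glo, read following 30 min at room temperature, reflected cell viability.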

A short description of assay [4]: qHTS assay to identify small molecule antagonists of the estrogen related receptor (ERR) signaling pathway from Tox21 library (AID 1224848). Note: nearly all actives have a fitted effect of over 50% in size. The method, boiled down:
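First, 2,000 ERR cells per well were plated and held 6 h at 37 C/5% CO2. Next, compounds in DMSO were pinned in and left 18 h at 37 C. Finally, ONE-Glo was added and luminescence read after 30 min at room temperature.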

A short description of assay [5]: qHTS assay to identify small molecule agonists of the estrogen related receptor (ERR) signaling pathway from Tox21 library (AID 1224849; calls by dose curve; note: nearly all actives have a fitted effect of over 15% in size). The method, boiled down:
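Tox21 compounds tested for ERR agonism in an NTP reporter cell line: 18 h treatment at 37 C, then ONE-Glo luminescence.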

Assay [6] can be described thus: qHTS RealTime-Glo MT Cell Viability Assay in HepG2 cells - 24 hour (AID 1224867). Note: nearly all actives have a fitted effect of over 50% in size. In outline: (§1)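 Viability was tracked continuously by NanoLuc luminescence from prosubstrate reduced by living HepG2 cells, at successive time points over 40 h of compound exposure. Cells with reagent were preincubated 5 h at 37 °C before compound addition.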
A short description of assay [7]: qHTS RealTime-Glo MT Cell Viability Assay in HEK293 cells - 32 hour (AID 1224868). Note: top concentration of the series differs between compounds; nearly all actives have a fitted effect of over 50% in size. The method, boiled down:
(§2)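 Viability tracked continuously by luminescence as live cells reduce a prosubstrate for NanoLuc; HEK293 cells preincubated 5 h, compound-treated at 37 C, and read at 0, 8, 16, 24, 32 and 40 h.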

The nature of assay [8]: A CellTox Green Cytotoxicity Assay to monitor cytotoxicity in HEK293 cells - 0 hour (AID 1224869). Note: nearly all actives have a fitted effect of over 50% in size. In outline:
(§3)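 Tox21 screen in HEK293: membrane-impermeant cyanine dye fluoresces on binding dead-cell DNA; compound pinned 5 h post-seeding, plates held at 37 C, signal read repeatedly through 40 h.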

The nature of assay [9]: A CellTox Green Cytotoxicity Assay to monitor cytotoxicity in HEK293 cells - 40 hour (AID 1224871). Note: nearly all actives have a fitted effect of over 45% in size. The method, boiled down:
as §3

A short description of assay [10]: qHTS RealTime-Glo MT Cell Viability Assay in HEK293 cells - 16 hour (AID 1224872). In outline: as §2
Assay [11] can be described thus: qHTS RealTime-Glo MT Cell Viability Assay in HepG2 cells - 8 hour (AID 1224873). Note: nearly all actives have a fitted effect of over 55% in size. In outline:
(§4)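 HepG2 cells mixed with RealTime-Glo MT reagents (NanoLuc plus cell-permeant prosubstrate) were seeded at 600 cells/well, incubated 5 h at 37 C/5% CO2, then pinned with compounds in DMSO; nonlytic luminescence tracked viability during 40 h treatment.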

The nature of assay [12]: qHTS RealTime-Glo MT Cell Viability Assay in HEK293 cells - 40 hour (AID 1224874). Note: nearly all actives have a fitted effect of over 50% in size. The conditions noted are these: RealTime-Glo luminescence; max response: active compounds read low. The method, boiled down:
(§5)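 HEK293 + NanoLuc + prosubstrate, 600 cells/well; 5 h, 37 C/5% CO2; compound 23 nL in DMSO by pintool; 37 C; luminescence read at 0, 8, 16, 24, 32 and 40 h time points.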

Assay [13] can be described thus: A CellTox Green Cytotoxicity Assay to monitor cytotoxicity in HEK293 cells - 24 hour (AID 1224875). Note: series mostly up to about 77 µM; nearly all actives have a fitted effect of over 45% in size. The method, boiled down: as §3
Assay [14] is described as follows: A CellTox Green Cytotoxicity Assay to monitor cytotoxicity in HepG2 cells - 16 hour (AID 1224876). Note: nearly all actives have a fitted effect of over 45% in size. In outline:
(§6)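 Measurements at 0, 8, 16, 24, 32 and 40 h of treatment captured CellTox Green fluorescence in HepG2 cells that had been co-plated with reagent and preincubated 5 h at 37 C/5% CO2.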

The nature of assay [15]: qHTS RealTime-Glo MT Cell Viability Assay in HepG2 cells - 32 hour (AID 1224877). Note: nearly all actives have a fitted effect of over 55% in size. Note: potency is the fitted concentration of half-maximal effect. The method, boiled down:
as §1

Assay [16] can be described thus: A CellTox Green Cytotoxicity Assay to monitor cytotoxicity in HepG2 cells - 24 hour (AID 1224878). Note: nearly all actives have a fitted effect of over 45% in size. In outline:
as §6

Assay [17] is described as follows: qHTS RealTime-Glo MT Cell Viability Assay in HEK293 cells - 0 hour (AID 1224880). The method, boiled down:
as §5

Assay [18] in a line: A CellTox Green Cytotoxicity Assay to monitor cytotoxicity in HEK293 cells - 32 hour (AID 1224881). Note: nearly all actives have a fitted effect of over 40% in size. The method, boiled down: as §3
The nature of assay [19]: qHTS RealTime-Glo MT Cell Viability Assay in HepG2 cells - 40 hour (AID 1224870). Note: nearly all actives have a fitted effect of over 50% in size. Note: potency is the fitted concentration of half-maximal effect. The method, boiled down:
as §4

The nature of assay [20]: A CellTox Green Cytotoxicity Assay to monitor cytotoxicity in HepG2 cells - 40 hour (AID 1224879). Note: nearly all actives have a fitted effect of over 40% in size. The method, boiled down: as §6
% is set by controls: 0 for no effect and ±100 for the full control effect.

In the case of `CCNC(=O)[C@@H]1CCCN1C(=O)[C@H](CCCN=C(N)N)NC(=O)[C@H](CC(C)C)NC(=O)CNC(=O)[C@H](Cc1ccc(O)cc1)NC(=O)[C@H](CO)NC(=O)[C@H](Cc1c[nH]c2ccccc12)NC(=O)[C@H](Cc1cnc[nH]1)NC(=O)[C@@H]1CCC(=O)N1` ([pGlu]HWSYGLRP-NHEt), the Potency entry in [1], in assay [4], in [7], in [9], in assay [10] and in [15] was “inactive” in each case. Also, the Potency entry in assay [17] is “inactive”. The compound was classed as inactive in [2], in [3], in [5], in assay [6], in assay [8] and in assay [11]. The outcome in assay [13], in assay [14], in assay [16] and in assay [18] was inactive. Moreover, the max response in assay [12] was 7.73%.
As for `CC(C#N)(CCC(=O)O)N=NC(C)(C#N)CCC(=O)O` (stereo unspecified), the Potency entry in assay [1], in assay [4], in assay [7], in [19], in assay [9] and in assay [10] was “inactive” throughout. The Potency entry in assay [15], in assay [20] and in assay [17] was “inactive” throughout. In addition, the compound was classed as inactive in assay [2], in [3], in assay [5], in assay [6], in [8] and in assay [11]. Besides, the result in assay [13], in [14], in assay [16] and in [18] was inactive. In addition, the max response in assay [12] was 3.09%.
`COc1ccc2cc1Oc1cc3c(cc1OC)CC[N+](C)(C)[C@H]3Cc1ccc(cc1)Oc1c(OC)c(OC)cc3c1[C@@H](C2)[N+](C)(C)CC3`: the Potency entry in [1], in [4], in assay [7], in [9], in [10] and in assay [17] was “inactive” in each case. Moreover, the outcome in [2], in assay [3], in assay [5], in assay [8], in assay [11] and in assay [13] was inactive. Also, the compound was classed as inactive in assay [14], in assay [16] and in [18]. For the same compound, the Potency in assay [19] is 16.9 µM (active); in assay [15], 21.3 µM (active). Besides, the max response in [12] was -3.12%.
Turning to `Nc1ccn([C@@H]2O[C@H](CO)[C@@H](O)C2O)c(=O)n1` (stereo partly specified), in assay [1], the Potency is 56.6 µM (active). The call in assay [2], in assay [3], in [5], in [8], in assay [11] and in assay [13] was inactive. The result in assay [14] and in [18] was inactive. For the same compound, the Potency entry in assay [4], in assay [7], in assay [19], in assay [9], in assay [10] and in assay [15] was “inactive” each time. Moreover, in assay [17], the Potency result is “inactive”. Moreover, in assay [12], the max response is 6.25%.
Turning to `CCCCN1C=CN(C)C1`, in [1], the activation (H2AX phosphorylation) is -0.0666% [at 31.6 µM]. Moreover, in assay [2], the activation is -0.256% [at 15.8 µM]. For the same compound, the activity change, negative = cytotoxicity in assay [3] was -1.83% [at 31.6 µM]; in [6], 3.12% [at 15.8 µM]; in assay [10] it was 5.82% [at 15.8 µM]; in assay [17], 0.0716% [at 15.8 µM]. Moreover, in [4], the activity, negative = inhibition was 18.5% [at 19 µM]. Further, the activity change, positive = activation in [5] is 9.96% [at 19 µM]. Besides, the activity change, negative = cytotoxic in [7] is 8.51% [at 15.8 µM]; in assay [19], -0.384% [at 15.8 µM]; in assay [15] it was -0.21% [at 15.8 µM]. The cytotoxicity in [8] was -3.75% [at 15.8 µM]. The cytotoxicity increase in assay [9] was -12.1% [at 15.8 µM]; in assay [14], -14.5% [at 15.8 µM]; in [20], -22.4% [at 15.8 µM]; in assay [18] it was -9.11% [at 15.8 µM]. Further, in [11], the viability change, negative = cytotoxic was 2.13% [at 15.8 µM]. The max response in assay [12] is 9.09%.
Regarding `[O-][n+]1cccc(CO)c1`, the Potency entry in [1], in assay [7], in [19], in [9], in assay [10] and in assay [15] was “inactive” throughout. Further, the Potency result in assay [20] was “inactive”. The result in assay [2], in assay [3], in assay [6], in assay [8], in assay [11] and in [13] was inactive. The compound was called inactive in [14], in [16] and in [18]. In addition, the max response in [12] is 8.89%.
For the compound `O=C(O)Cc1csc(-c2ccc(Cl)cc2)n1`, the Potency entry in assay [1], in assay [7], in assay [19], in assay [9], in [10] and in assay [15] was “inactive” throughout. Further, the Potency result in assay [20] and in [17] was “inactive” each time. Moreover, the compound was classed as inactive in assay [2], in assay [3], in assay [6], in [8], in assay [11] and in [13]. In addition, the call in assay [14], in assay [16] and in assay [18] was inactive. Also, the max response in assay [12] is 1.2%.
